# According to PubChem BioAssay AID1508600 (Functional Genomics Laboratory (NCATS/FGL), 2020):
# Hit rate of the full screen: of about 53,000 sequences, about 3,700 (7%) were called active. This excerpt belongs to a sample that is enriched for actives. A number with no mark means an inactive call.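 Rule for the calls: active = gene knockdowns whose robust z-score for IL-1 alpha signal is at least 2 or at most -2, so actives lie on both sides; inactive = the rest.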
# Assay: Components of the Cytosolic LPS Sensing Pathway: Gene Identification via Genome-wide siRNA Screen;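 note: robust z of the log signal after scaling to non-targeting control siRNA wells of the plate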
# Conditions: RAW264.7 macrophages, IL-1a HTRF, actives lie on both sides, screened at 100 nM (by protocol), cells primed 5 h with Pam3CSK4 first
# Procedure, shortened: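 IL-1a HTRF of supernatants after 24 hour LipidA transfection of Pam3CSK4-primed (5 hours) RAW264.7 cells, 48h post-siRNA transfection (100 nM). Scores: percent of plate negative-control median, then log-based robust z-score.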
row,Sequence,z-score
1,CGUACCAUGUAAAUUCUAUTT against Impa1,0.843
2,GCAUCCUGAGUCCGUAUCCTT against Rbm11,1.37
3,GAAUCCCUUCGAGUACGACTT against Fxyd2,3.17 (active)
4,GGUUCAGUAUAUCAUCUCUTT against Zfp335,2.69 (active)
5,GCAGAGCAUGCCUUACUGUTT against Eif4ebp1,4.39 (active)
6,GGGAGACUUGUCAUGCACATT against Slc45a2,0.728
7,GCCUUUCAUGGAUUAACCUTT against Gsdmc,-2.03 (active)
8,GGGUUAAAGCGGUUUACUUTT against Kcng3,2.72 (active)
9,GGAUGAGAAUAUUGAAAGATT against 4932415M13Rik,-0.225
10,GGUCAACUCCUUUAUGAGCTT against Apoa4,-0.238
11,GGCCCAAGAGCAUUCUGGATT against Slc25a19,0.552
12,GGAAAACAACACGAUGAAATT against Tex13b,-1.72
13,GGAUGUUUGGACAAUCUAUTT against Itga4,0.634
14,GGUCAGGCUGAGGAAUUCATT against Cyp2s1,-0.562
15,GCCCUCACAGCCAGAAUUGTT against Pram1,-2.15 (active)
16,GGCUUUUGAGAUUGCUAAATT against Mfap3l,-0.491
17,GGCUUAAGUAUUUUUCUGATT against Aktip,-0.269
18,CCACCGAAAUCCUUAUUUUTT against Ppargc1a,0.522
19,GGCGAUACUUGGAAAAAUCTT against Nln,-0.508
20,CCUCUUUGGGACUAUAGACTT against Olfr1357,-0.378
21,GGCAACAUUAGAAGACAGUTT against Tfb1m,-0.591
22,GGAAAGACCACAUUAUUAATT against Orc4,0.0347

row,Sequence,z-score
1,CCAGGAUUACAUCCGGACATT against Srbd1,-0.379
2,GCGGUGCCAAAGGUAUUAATT against Rad51ap1,-0.0801
3,GGUGGAUUUUAAGUUUCCUTT against Aurkc,3.43 (active)
4,GGACUUGCCACCCAGGAAATT against Apba3,-0.175
5,GGAAUGGACCUCAAAAUUGTT against Vmp1,0.532
6,GCCUAAGUUCUAGCAAAAUTT against Spata31d1d,0.514
7,GGUGGUUAAAUGGUUUUAATT against Prkg2,1.98
8,GGCAUGUCUUAAUUUCAUUTT against Shisa2,0.333
9,CGAUUGCUCUUAACCCUUGTT against Zfp597,-0.233
10,GCAUUGGACUCAUAAUUUUTT against Aadat,0.0399
11,GCUUAAUUUCAUUUCAAGGTT against B3gnt5,0.496
12,CCAAACAACCAGCUAAUAUTT against Mia3,-0.375
13,GGCUAACCACAUUUGCUUCTT against Zic4,0.759
14,AGACUGGGUUGUGAAGAUATT against 4930563M21Rik,-1.68
15,CCUCUCAGAUUUUCACAUATT against Zfp599,1.36
16,GGUGGAUAAAGCUUAAAUATT against V1rg10,-0.258
17,GGACAAAUGGGUAUUAUCUTT against Phxr4,-1.01
18,CGAUGUAAGGAAAGAAAGGTT against Cd14,-1.47
19,GGAUGGAUGUUUGCAUAAATT against Msx2,5.06 (active)
20,GGCAACAUGCGGACAACAUTT against Trim14,-0.42
21,CGGUCAACAUCAAUGGUAATT against Gkn1,-1.28
22,GCUAAGUGCUCGAAUCCGATT against Cnppd1,-0.326

row,Sequence,z-score
1,GGGACUAUUCCUCCAGAGUTT against Cast,-0.439
2,GGUUUCUUAGAUUAGCUAGTT against Map3k12,0.445
3,GGAAUAGGACCUAUGUCUGTT against Nr2e1,-0.455
4,GGAAAGACACAGAUAAUAATT against Arvcf,-1.28
5,GGGCAAACCAGUUAGCAGATT against Atxn2,0.278
6,CCAAUUGGAAGAAUCCAGGTT against Gsdmc3,-0.542
7,CGGCGUAUGAGGAUUGGUUTT against Atp8b1,-0.739
8,GGCUAUGCUUUUGUCCAGUTT against Raly,-0.392
9,GCUUAAAAGUGAAGUCUUGTT against Tmem203,-0.615
10,CCAUAUAACUGCCAAUAAUTT against Ankrd7,-2.02 (active)
11,GGUGGUUGAACAUAAGACUTT against Zfp688,1.27
12,GGUCCUCAAUGAAAUGAGATT against Krt12,1.05
13,GGCGGAUACUUGAUCGAAATT against Exoc3,2.41 (active)
14,GGCUCUGUGACCAAGAUUUTT against Rtca,-1.48
15,GGGUGAAUUCUGUCUAUGUTT against Far1,0.0586
16,GCUAUAACCUCACCGAGAATT against Tedc2,2.09 (active)
17,GGCACUCAGCAAGAUUGUATT against Nr2c2ap,-0.28
18,GGCAAAUGGAAACAGCCAUTT against Serpina1d,-1.56
19,GCUGUUGGUCUGAUAGCUUTT against Hadhb,0.378
20,GGAUCUUUCCUGAUUUAUATT against Ggt5,0.989
21,GGUGAAGAGACUGGAGAACTT against Cavin2,-0.277
22,GCCAAACUUAGCGUGCUCATT against Dgkk,0.607

row,Sequence,z-score
1,GGUGGUGGCAGAAAUGAAUTT against Dpep2,-0.946
2,GGUCACUGUAAAAUGAACCTT against Odf2,1.48
3,GGGUGGACUGAAUGCUGAUTT against Qtrt1,0.665
4,GGUGAAGGUGCCUUCCAAATT against Il27ra,2.91 (active)
5,GUACUAGUGGUGACUGCAUTT against Olfr462,-0.0789
6,GGUAAAUGAUCUGAAAAUGTT against Rps6ka6,-0.46
7,GCCCAUUGUUACCUUGUACTT against Klb,-2.06 (active)
8,CCCAUAAGGGUGAAAUUCGTT against Tax1bp1,0.444
9,GCUGAAGGAUCCCAUUAGATT against Cbx2,-1.68
10,CCAAACAGGCUUUUUUCCUTT against Snx31,-0.712
11,GCCCGAAAAAGAGAACUGATT against Wbp11,0.056
12,GGUGAGAAUGUGCUUCAAUTT against Egr2,-0.0732
13,GGAGUAGGAACAAAAAUUGTT against Polb,-0.153
14,GGUGCUCCUAUCCUGUUCATT against Lhfp,-0.331
15,GGACAUUUUUGUCUCUAAATT against Pacc1,0.167
16,GCUGGCAGUUUGUAAGUAGTT against Faxc,-0.653
17,GGAAUUCAUCUGUGGUCUCTT against Trim50,-0.559
18,GGAAGAUAUGAAGGGCUCATT against Mb,-2.18 (active)
19,GGAGCAUUUUAUUCAGAUGTT against Rad23b,2.22 (active)
20,GGUACUUUCGCAUCCUGCATT against Rnaseh2b,-0.397
21,GGACAUUGACGCAUAGGGATT against Arsa,-0.232
22,GGAACAGGACAAUGACAGUTT against Gzme,1.43

row,Sequence,z-score
1,GGAGAGUACAGACACUGAGTT against Masp2,-0.22
2,CGAUUCAUUCAGUUUGUAATT against Terb1,-0.631
3,GGCAUGAUUAUUGUGUUUGTT against Abcb11,0.41
4,GCAAGCAGACUUGUCCUUCTT against Hnrnpc,-0.155
5,GGACCUAUCAACUGAGUUUTT against Hrc,1.06
6,GCCAUCAAUGAUGUGCUCUTT against Zswim5,-0.186
7,GGCGAGAGAGAUGAGUAAATT against Smim3,-1.63
8,GGAUAAGAAACACAAGAAGTT against Srrm1,2.04 (active)
9,GGUGCUGGUUUUUAAGAAATT against Hsbp1,1.84
10,GGAAACAAGGGACUCUGUATT against Col4a4,0.906
11,GGAGUUGUUGUGCUUUUAATT against Tmem45a,3.02 (active)
12,GGAAGUUUGCUCCAGCCUUTT against Tmem33,-0.202
13,CCAAAUUCAUUCUAGCUCGTT against Klf6,-0.597
14,CCAGCAAUAGUUCAGCAGATT against Ccdc82,-2.72 (active)
15,GCAGCGAGGUUAUCAGUAATT against Sox8,-0.554
16,CCUGACAGUACCAAAAAAUTT against Pax4,-0.599
17,GGUCCUAAUUCGAAGCAGATT against Emc3,-0.589
18,GGAUCCAGAACUAAAAAUCTT against Pcdhga2,0.193
19,CCUUAUAGCAUAAGCUUUATT against Olfr768,2.04 (active)
